PubChem BioAssay (NCATS)
Records with an inconclusive call do not appear. The source made the active and inactive calls. Calls follow the shape of the dose curve; as a rule, active = well fitted curve in the direction sought with a large enough effect; inconclusive = small, poorly fitted or top-dose-only effect, or another doubt; inactive = no such curve, though single readings can be large; an effect the other way counts as inactive or inconclusive.

Tests used:
[1] = target: Glutathione peroxidase 1 (Homo sapiens) (UniProt P07203); assay: Primary qHTS Assay for Inhibitors of Recombinant Selenoprotein Glutathione Peroxidase 1 (GPX1) (AID 1845191); also: nearly all actives have a fitted effect of over 65% in size; also: potency is read from the fitted curve at half-maximal effect; as to activity, negative = inhibition: % is scaled to controls: 0 for no effect and ±100 for the full control effect
Glutathione peroxidase 1 (Homo sapiens), sequence (P07203 whole entry, looked up): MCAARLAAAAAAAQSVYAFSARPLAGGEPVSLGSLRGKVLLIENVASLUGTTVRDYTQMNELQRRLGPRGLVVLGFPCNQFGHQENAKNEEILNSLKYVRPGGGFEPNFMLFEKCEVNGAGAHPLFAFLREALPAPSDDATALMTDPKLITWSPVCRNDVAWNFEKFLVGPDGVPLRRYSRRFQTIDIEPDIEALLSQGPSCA
How it was run: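 GR-coupled readout: NADPH consumption tracked by fluorescence, ex 340/em 450 nm, at t=0 and after 15 min at RT. Final mix 10 nM GPX1, 1 mM GSH, 0.5 mM CHP, 0.5 mM NADPH, 100 nM GR, 0.01% BSA, following 30 min enzyme–compound preincubation.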

[2] = target: Phospholipid hydroperoxide glutathione peroxidase GPX4 (Homo sapiens) (UniProt P36969); assay: Primary qHTS Assay for Inhibitors of Recombinant Selenoprotein Glutathione Peroxidase 4 (GPX4) (AID 1845192); also: nearly all actives have a fitted effect of over 65% in size; as to activity change, negative = inhibition: series mostly up to about 50 µM; % is scaled to controls: 0 for no effect and ±100 for the full control effect
Phospholipid hydroperoxide glutathione peroxidase GPX4 (Homo sapiens), sequence (P36969 whole entry, looked up): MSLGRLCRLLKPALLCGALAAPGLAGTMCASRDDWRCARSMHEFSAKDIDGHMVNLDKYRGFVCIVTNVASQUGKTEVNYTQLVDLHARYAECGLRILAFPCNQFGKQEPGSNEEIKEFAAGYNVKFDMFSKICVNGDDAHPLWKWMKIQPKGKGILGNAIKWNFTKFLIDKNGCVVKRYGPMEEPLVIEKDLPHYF
How it was run: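 Steps: GPX4 plus compound, 30 min RT; add GR/GSH/NADPH master mix; start with cumene hydroperoxide; read 340/450 nm fluorescence at 0 and 15 min. Finals were 200 nM GPX4, 1 mM GSH, 0.5 mM CHP, 0.5 mM NADPH, 100 nM GR.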

[3] = target: Luciferin 4-monooxygenase (Photinus pyralis) (UniProt P08659); assay: Primary firefly luciferase (FLuc) qHTS assay for identification of artifact compounds. (AID 1845220); also: nearly all actives have a fitted effect of over 60% in size;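 as to activity change, negative = inhibition: series mostly up to about 54 µM; plate controls were DMSO vehicle for no effect and no enzyme for full effect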
How it was run: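 Enzymatic FLuc inhibition assay: compounds pre-exposed to luciferin/ATP (10 uM each) for 15 min, then purified P. pyralis enzyme at 10 nM added. Read-out: luminescence at 5 min.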

[4] = tested on: Nanoluciferase (engineered Oplophorus gracilirostris luciferase); assay: Primary Nanoluciferase (NLuc) qHTS assay for identification of artifact compounds. (AID 1845222);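 also: NLuc secreted into diluted conditioned medium of S16 cells; series mostly up to about 54 µM; 0% = DMSO and -100% = no enzyme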
How it was run: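 S16 cell supernatant NLuc, 1:55; cpds qHTS; 15 min RT dark; Nano-Glo substrate 1:100, 5 min; luminescence; Hill fit of % inhibition.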

[5] = Primary redox qHTS assay for identification of artifact compounds. (AID 1845223);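 also: 0% = DMSO and 100% = reference compound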
How it was run: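 Redox-cycling detection via DTT (250 uM final) oxidation coupled to Amplex Red (25 uM)/HRP (250 mU/mL) in HBSS. 15 min preincubation plus 30 min after DTT, room temperature. Ex/Em 525/598 nm; 4-parameter Hill fit against DMSO and 10 uM DA3003.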

[6] = Primary fluorescence-based thiol-reactive (MSTI) qHTS assay for identification of artifact compounds. (AID 1845221);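 also: series mostly up to about 54 µM; thiol-reactive compounds lower the probe fluorescence signal; nearly all actives have a fitted effect of over 65% in size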
How it was run: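 One-hour, room-temperature, dark incubation of compound with 4 uM MSTI in PBS (pH 7.4, 2% DMSO) precedes a fluorescence read at 525 nm excitation, 598 nm emission; Hill-equation fitting yields concentration-response values.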

COc1ccc(/C=C/C(=O)O[C@H]2[C@H](O[C@H]3[C@@H]4C=CO[C@@H](O[C@@H]5O[C@H](CO)[C@@H](O)[C@H](O)[C@H]5O)[C@@H]4[C@@]4(CO)O[C@@H]34)O[C@@H](C)[C@H](O)[C@H]2OC(C)=O)cc1
inactive: Potency [1] | Potency [2] | Potency [3] | Potency [4]

COc1c(/C=C/C(C)(C)O)ccc2c1C(=O)OCc1cc(C)cc(O)c1O2
inactive: Potency [1] | Potency [2] | Potency [3] | Potency [4]

CC1(C)C=CN2C(=O)C3=CCCN3C(=O)[C@@H]2C[C@@]12Nc1ccccc1C2=O
inactive: Potency [1] | Potency [2] | Potency [3] | Potency [4]

COc1cc(C(=O)OC[C@H]2O[C@@H](Oc3ccccc3/C=C/C(=O)O)[C@H](O)[C@@H](O)[C@@H]2O)cc(OC)c1OC
inactive: Potency [1] | Potency [2] | Potency [3] | Potency [4]

C/C=C/C(O)C1OC(=O)CC1Nc1ccc(C(=O)O)cc1 (centres undefined)
inactive: Potency [1] | Potency [2] | Potency [3] | Potency [4]

C/C=C/C1=CC2=C(CO1)C(=O)C(C)(O)C(OC(=O)c1c(C)cc(OC)cc1O)C2 (centres undefined)
inactive: Potency [1] | Potency [2] | Potency [3] | Potency [4]

CC(=O)CC1CCC(C(C)C(=O)OCC(O)CO)O1 (centres undefined)
inactive: Potency [1] | Potency [2] | Potency [3] | Potency [4]

C[C@@H]1O[C@@H](O[C@H]2[C@H](O)[C@@H](O)[C@H](O[C@H]3[C@H](O[C@H]4CC[C@@]5(C)C(=CC[C@@H]6C5CC[C@]5(C)[C@@H]7[C@H](C[C@@H]65)O[C@]5(CC[C@@](C)(CO[C@@H]6O[C@H](CO)[C@@H](O)[C@H](O)[C@H]6O)O5)[C@H]7C)C4)O[C@H](CO)[C@@H](O)[C@@H]3O)O[C@@H]2CO)[C@H](O)[C@H](O)[C@H]1O (some centres undefined)
inactive: Potency [1] | Potency [2] | activity change, negative = inhibition [3] -0.0839% [at 11.6 µM] | activity, negative = inhibition [4] 1.75% [at 11.6 µM]

CC(O)/C=C/C1OC(=O)CC1Nc1ccc(C(=O)O)cc1 (centres undefined)
inactive: Potency [1] | Potency [2] | Potency [3] | Potency [4]

C[C@@H]1CC[C@]2(C(=O)O)CC[C@]3(C)C(=CCC4[C@@]5(C)C[C@@H](O)[C@H](O)[C@@](C)(CO)C5CC[C@]43C)C2[C@]1(C)O (some centres undefined)
inactive: Potency [1] | Potency [2] | Potency [3] | Potency [4]

COc1ccc(CC2C(=O)NC(C)C(=O)N(C)C3Cc4ccc(cc4)Oc4cc(ccc4OC4OC(CO)C(O)C(O)C4O)CC(C(=O)NC(C)C(=O)NC(C)C(=O)N2C)N(C)C3=O)cc1 (centres undefined)
inactive: Potency [1] | Potency [2] | activity change, negative = inhibition [3] -7.7% [at 11.6 µM] | activity, negative = inhibition [4] -5.37% [at 11.6 µM]

CC(=O)O[C@@H]1CC(C)=C2[C@H]1[C@H](C)CC[C@H]2/C=C(\C)C(=O)O
inactive: Potency [1] | Potency [2] | Potency [3] | Potency [4]

CC(=O)NC1C(OC(C)(C)C2CCC3(C)C=C(C4CCC5C4(C)CC(O)C4OC(C(C)(C)O)CCC45C)CCC3O2)OC(CO)C(O)C1O (centres undefined)
inactive: Potency [1] | Potency [2] | Potency [3] | Potency [4] | Potency [5]

CC/C=C\CC1C(=O)C=CC1(CCCCCCCC(=O)O)OC(C)=O (centres undefined)
inactive: Potency [1] | Potency [2] | Potency [3] | Potency [4]

CC(C)c1cc(CNc2nc(Nc3cc(C4CC4)[nH]n3)cc(N3CCN(C)CC3)n2)on1
inactive: Potency [1] | Potency [2] | Potency [3] | Potency [4]

CC(C)(C)Nc1nc(Nc2ccc(C(N)=O)cc2)cc(N)c1C#N
inactive: Potency [2] | Potency [3] | Potency [4]
active: Potency [1] 22.7 µM

COc1ccc(N2CCOCC2)c2sc(NC(=O)N3CCC(C)(O)CC3)nc12
inactive: Potency [1] | Potency [2] | Potency [3] | Potency [4]

COC1C(CO)OC(n2cnc3c(=O)[nH]cnc32)C1O (centres undefined)
inactive: Potency [1] | Potency [2] | Potency [3] | Potency [4]

Cc1ccc(C(=O)N(CCCN)C(c2oc3cc(Cl)ccc3c(=O)c2Cc2ccccc2)C(C)C)cc1 (centres undefined)
inactive: Potency [1] | Potency [2] | Potency [3] | Potency [4]

CC(=O)OC/C=C(\C)C(CC1C(C)=C(OC(C)=O)C(=O)C2C(C)(C)C(O)CCC12C)OC(C)=O (centres undefined)
inactive: Potency [1] | Potency [2] | Potency [3] | Potency [4]

CC(O)CCC1C(CO[C@@H]2O[C@H](CO)[C@@H](O)[C@H](O)[C@H]2O)CC(O)CC1(C)C (some centres undefined)
inactive: Potency [1] | Potency [2] | Potency [3] | Potency [4]

O=C1CCC=CC1(O)C(=O)OCc1ccccc1O[C@@H]1O[C@H](CO)[C@@H](O)[C@H](O)[C@H]1O (some centres undefined)
inactive: Potency [1] | Potency [2] | Potency [3] | Potency [4]

C[C@@H]1CCC/C=C/[C@H]2CC(=O)C[C@@H]2[C@@H](O)/C=C/C(=O)O1
inactive: Potency [1] | Potency [2] | Potency [3] | Potency [4]

CC(C)=CCC/C(C)=C/Cc1ccc(O)c(C2OC(=O)c3cc(C(=O)O)cc(O)c32)c1O (centres undefined)
inactive: Potency [1] | Potency [2] | Potency [3] | Potency [4]

C[S+](CC[C@H](N)C(=O)[O-])C[C@H]1O[C@@H](n2cnc3c(N)ncnc32)[C@H](O)[C@@H]1O (some centres undefined)
inactive: Potency [1] | Potency [2] | Potency [3] | Potency [6] | Potency [5]

CC(C)CC1NC(=O)C2CC3(O)c4ccccc4NC3N2C1=O (centres undefined)
inactive: Potency [1] | Potency [2] | Potency [3] | Potency [4]

CC1=C(C(=O)O[C@@H]2O[C@H](COC3OCC(O)C(O)C3O)[C@@H](O)[C@H](O)[C@H]2O)C(C)(C)CCC1 (some centres undefined)
inactive: Potency [1] | Potency [2] | Potency [3] | Potency [4]

CO[C@H]1C[C@@H]2CC[C@@H](C)[C@@](O)(O2)C(=O)C(=O)N2CCCC[C@H]2C(=O)O[C@H]([C@H](C)C[C@H]2CC[C@@H](OP(C)(C)=O)[C@H](OC)C2)CC(=O)[C@H](C)/C=C(\C)[C@@H](O)[C@@H](OC)C(=O)[C@H](C)C[C@H](C)/C=C/C=C/C=C/1C
inactive: Potency [1] | Potency [2] | Potency [3] | Potency [4]
